HP1b binding inh: HP1-beta chromodomain-methylated histone interaction inhibition; actives 0.56% (n = 390,000); P83916; Potency, µM (series often up to 114 µM), for the others: at the top dose activity change, negative = inhibition, usual class: inhibitors; AlphaScreen HP1-beta / biotin-H3K9me3 peptide binding; also: nearly all actives have a fitted effect of over 70% in size
Target sequence (P83916 whole entry, looked up): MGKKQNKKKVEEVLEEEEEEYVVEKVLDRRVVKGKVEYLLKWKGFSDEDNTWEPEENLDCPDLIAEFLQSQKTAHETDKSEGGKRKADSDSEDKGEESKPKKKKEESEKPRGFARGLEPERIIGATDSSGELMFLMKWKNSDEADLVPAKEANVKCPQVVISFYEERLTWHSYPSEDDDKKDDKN
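AlphaScreen: HP1-beta (50 nM) preformed 30 min with biotin-H3(1-18)K9me3 peptide (50 nM) in PBS pH 7.4, 0.01% Tween-20. Compound added for 30 min at RT, then streptavidin donor/nickel chelate acceptor beads (10 ug/mL) for 30 min.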
G9a block: inhibitors of human histone lysine methyltransferase G9a | Potency, µM (doses to about 102 µM), inactives show top-dose activity, negative = inhibition, actives largely listed as inhibitors | Q96KQ7 | G9a H3K9 monomethylation, AlphaScreen, 2 h | actives 8.8% (n = 350,000); also: % is scaled to controls: 0 for no effect and ±100 for the full control effect; nearly all actives have a fitted effect of over 75% in size
Target sequence (Q96KQ7 913-1193 limits assumed): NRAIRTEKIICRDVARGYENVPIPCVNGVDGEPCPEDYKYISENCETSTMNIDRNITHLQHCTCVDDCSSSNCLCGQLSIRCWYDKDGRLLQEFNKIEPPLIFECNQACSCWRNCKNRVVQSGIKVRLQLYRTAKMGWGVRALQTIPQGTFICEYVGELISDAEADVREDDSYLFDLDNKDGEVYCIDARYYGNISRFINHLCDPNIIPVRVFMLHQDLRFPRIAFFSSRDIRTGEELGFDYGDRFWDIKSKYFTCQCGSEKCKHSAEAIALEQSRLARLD
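Chemiluminescent proximity detection of H3K9 monomethylation, read after 10 min bead incubation in the dark. Reaction: 20 nM G9a, 500 nM biotin-H3K9 peptide, 20 uM SAM cofactor, 2 h, room temperature, following 15 min enzyme-compound preincubation.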
BAZ2B block: inhibitors of human BAZ2B bromodomain; Potency, µM (series often up to 114 µM), inactives show at the top dose activity change, negative = inhibition, most hits filed as inhibitors; actives 4.4% (n = 360,000); Q9UIF8; AlphaScreen BAZ2B-H3K14Ac peptide displacement; also: % is scaled to controls: 0 for no effect and ±100 for the full control effect; nearly all actives have a fitted effect of over 60% in size
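Compounds, titrated to a top concentration of 110 uM, were incubated 30 min at room temperature with preformed BAZ2B/acetyl-K14 H3 peptide complex (50 nM each). Proximity signal was measured by AlphaScreen after 20 min with beads.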
JMJD2A Tudor inh: JMJD2A Tudor domain (human) inhibition | Potency, µM (series often up to 114 µM), for the others: top-dose activity change, negative = inhibition, actives largely listed as inhibitors | AlphaScreen JMJD2A-Tudor / H3K4me3 peptide binding | actives 4.4% (n = 390,000) | O75164 | AID 504339; also: % is scaled to controls: 0 for no effect and ±100 for the full control effect; nearly all actives have a fitted effect of over 50% in size
L3MBTL1 block: blocks human L3MBTL1. Q9Y468. Potency, µM (highest dose often 57.1 µM), inactives show at the top dose activity, negative = inhibition, most hits filed as inhibitors. actives 0.66% (n = 230,000). AlphaScreen L3MBTL1–H3K9me1 peptide binding; also: % is scaled to controls: 0 for no effect and ±100 for the full control effect; nearly all actives have a fitted effect of over 60% in size
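Read-out is AlphaScreen signal from streptavidin donor and nickel chelate acceptor beads (10 ug/mL final each) bridging L3MBTL1 (50 nM) and biotinylated K9-monomethylated H3(1-15) peptide (75 nM), after 30 min compound exposure at room temperature.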
The depositor's hits bear a star; ? = inconclusive; . = no result given; [ ] = another dose, or the depositor's remark. Hits are enriched below; roughly 11% of the tested compounds scored in any of these assays. Calls follow the shape of the dose curve; as a rule, active = well fitted inhibition curve with a large enough effect; inconclusive = small, poorly fitted or top-dose-only effect; inactive = no such curve, though single readings can be large or run the other way. Potency is read from the fitted curve at half-maximal effect.

SMILES	HP1b binding inh	G9a block	BAZ2B block	JMJD2A Tudor inh	L3MBTL1 block
C(=N\NC1=NCCN1)/c1ccncc1	7%	40µM*	?	?	-6%
Cc1ccc(O)c(C=Nc2cc(C)ccc2O)c1	15%	-17%[59 µM]	-8%	-24%	-8%
COC(=O)Cc1[nH]n(-c2nc3ccccc3s2)c(=O)c1C(C)=Nc1ccc(C)cc1	26%	14µM*	40µM*	35µM*	1%
O=c1oc2ccc(Br)cc2cc1-c1nc2c(s1)CCc1ccccc1-2	29%[57 µM]	.	.	18%[57.1 µM]	.
N#Cc1c(-c2ccccc2)cc(C2CC2)nc1N	25%	11%[59 µM]	-9%	1%	0%
Cc1c(C(=O)N(C)C)sc2c1c(=O)n(-c1ccc(Cl)c(Cl)c1)c(=O)n2Cc1ccc(F)cc1	32%	6%[59 µM]	2%	-12%	.
COc1ccc(-n2c(SC)nc(O)c(Cc3ccccc3)c2=O)cc1	11%	40µM*	-9%	-13%	6%
Cc1c(Cc2ccc3c(c2)OCO3)sc(NC(=O)c2cccc3ccccc23)c1C(N)=O	?	7.1µM*	?	?	-3%
O=C(NCC(c1ccco1)S(=O)(=O)c1cccs1)c1ccc(Cl)cc1 (centres undefined)	28%	-26%[59 µM]	-8%	-15%	.
C[C@@H](Nc1nc(Cl)nc2nc[nH]c12)c1ccccc1	38%	.	.	-5%	.
CN(C(=O)CSc1nc2ccc(NC(=O)c3ccc(F)cc3)cc2s1)c1ccccc1	14%	12%[59 µM]	-26%	-25%	.
Cc1cccc(-c2c3c(=O)n(C)c(=O)n(C)c3c3cnc4ccccc4n23)c1	51%	1%[59 µM]	3%	1%	.
Oc1ccc2ccccc2c1CNc1ccc(Br)cn1	71%	.	-2%	0%	13%
Cc1c(Cl)cccc1NCC(=O)Nc1ccc(Cl)cc1F	52%	30%	20%	6%	10%
N#C/C(=N\Nc1cccc(C(F)(F)F)c1)C(=O)c1csc(-c2cccnc2)n1	3%	?	28µM*	?	?
O=C(Cc1ccccc1[N+](=O)[O-])OCC(=O)c1c[nH]c2ccccc12	11%	-45%	-9%	-25%	-5%
CC12CN3CC(c4ccccc4)(CN(C1)C3c1ccc(Cl)cc1)C2=O (centres undefined)	32%	3%[59 µM]	-11%	-15%	.
O=[N+]([O-])c1ccccc1Oc1ccc(S(=O)(=O)N2CCOCC2)cc1	27%	-13%[12.7 µM]	-8%	-29%	-2%
O=C(CCCn1c(=S)[nH]c2cc3c(cc2c1=O)OCO3)N1CCN(C2CCCCC2)CC1	25%	?	-27%	79µM*	3%
Cc1ccc(C(=O)O)cc1NC(=S)NC(=O)c1ccc(-c2ccccc2)cc1	?	14µM*	-32%	?	-15%
CCOc1ccc(C2=Nc3ccc(Br)cc3C(c3ccc(N4CCOCC4)cc3)=NN2)cc1	4%	45µM*	-3%	-19%	-14%
CC(C)(C)OC(=O)Cc1nnc(-c2nc3ccccc3[nH]2)o1	.	.	.	-14%	.
Cc1cccc(-n2c(C)cc(/C=C3\NC(=O)NC3=O)c2C)c1	-3%	45µM*	?	-27%	-23%
CC(OCC(O)CN(C)CCOc1ccccc1)c1ccc(Cl)cc1 (centres undefined)	?	?	?	3.5µM*	2%
COc1ccc(O[C@H]2C=C[C@@H](c3ccccc3)O[C@@H]2COC(=O)CC/C(C)=N/O[C@@H](C)c2cn([C@H](CO)Cc3ccccc3)nn2)cc1	.	79µM*	?	.	-3%
SMILES	HP1b binding inh	G9a block	BAZ2B block	JMJD2A Tudor inh	L3MBTL1 block
Cn1cnc([N+](=O)[O-])c1SCCO	27%	22µM*	-14%	-12%	3%
Cc1ccc(N2C(=O)C(F)(F)C2c2ccccc2)cc1 (centres undefined)	88%	66%	125%	43%	.
Cc1ccc(-c2c(C(=O)N3CCN(c4cc(Cl)ccc4C)CC3)oc(=O)c3ccccc23)cc1	7%	-5%[59 µM]	.	-19%	.
COc1cc(Cl)c(C)cc1NC(=O)CNC(=O)Cn1ccc2ccccc2c1=O	9%	3%[59 µM]	2%	-14%	.
CCOC(=O)/C(=C\C=C1/Sc2ccccc2N1CC)C(C)=O	11%	?	-35%	-30%	-13%
CN(C)c1ccc(CNc2nc(-c3ccco3)nn2S(C)(=O)=O)cc1	25%	?	?	-34%	.
COc1cc(CN(CC2CCCO2)C(=O)c2ccc(F)cc2)cc(OC)c1OC (centres undefined)	0%	4%[59 µM]	0%	0%	.
c1ccc(-c2ccccc2OCCCCN2CCCCCC2)cc1	-39%	7.9µM*	50µM*	22µM*	-5%
O=c1nc2s/c(=C\c3ccc(-c4ccccc4[N+](=O)[O-])o3)c(=O)n2nc1-c1ccccc1	31%	?	10µM*	3%	2.2µM*
CCCCOc1cccc(C(=O)NC(=S)Nc2ccc(Cl)c(C(=O)O)c2)c1	-8%	11µM*	?	-12%	-4%
CC(O)CSc1nc2c(c(=O)[nH]c(=O)n2C)n1Cc1ccccc1 (centres undefined)	57%	10%	5%	1%	4%
COCCn1c(=O)c(-c2cccs2)nc2cnc(Oc3ccc(OC)cc3)nc21	.	-5%[12.7 µM]	.	.	.
Cc1ccsc1C1C=C(c2cccc(Br)c2)Nc2ncnn21 (centres undefined)	61%	10µM*	20%	-13%	6%
O=C(CN1CCN(Cc2ccccc2)CC1)Nc1nc2ccccc2s1	22%	0%	-15%	-21%	.
CCCN(CCC)CC(O)CN(c1cc([N+](=O)[O-])ccc1OC)S(=O)(=O)c1ccccc1 (centres undefined)	21%	56µM*	-36%	-26%	-6%
Nc1ccc(S(=O)(=O)NCc2ccccn2)cc1	69%	11%[2.33 µM]	-1%	-5%	.
Cc1ccc(-n2ncc(C(=O)N3CCN(Cc4ccccc4)CC3)c2C2CCN(C(=O)OC(C)(C)C)CC2)c(C)c1	24%	-35%[59 µM]	-2%[57.1 µM]	-22%	.
Cc1ccc(-c2n[nH]c(=S)n2/N=C/c2c(C)nn(-c3ccccc3)c2C)cc1	10%	10µM*	-25%	79µM*	7%
Cc1cccc(CN2CCN(CC(=O)Nc3c(C)cccc3C)S2(=O)=O)c1	45%	0%[59 µM]	-16%	-1%	.
CC(C)(C)C(=O)NC(CC(=O)O)c1ccccc1 (centres undefined)	47%	50µM*	-11%	-6%	6%
CCc1ccc(NC(=O)COCc2cc(-c3ccc(F)cc3)on2)cc1	7%	-42%[59 µM]	-16%	-12%	.
N=c1oc2ccc3ccccc3c2cc1C(N)=S	-8%	20µM*	-32%	-26%	-16%
C=C(C)c1cc2c(s1)c1cnn(Cc3ccccc3F)c(=O)c1n2C	.	.	.	-22%	.
Cc1cccc(C)c1-n1cccc1/C=C1/C(=N)N2C(=NC1=O)SN=C2S(C)(=O)=O	8%	32µM*	-28%	-23%	.
Cn1c(=O)c(=O)n(C)c2cc(N3CCCC3)c(NS(=O)(=O)c3ccc(F)cc3)cc21	50%	40µM*	-17%[57.1 µM]	-24%	.
CCOC(=O)c1ccccc1NC(=O)N1CCN2CCCCC2C1 (centres undefined)	24%	-11%[59 µM]	-9%	-12%	.
Cc1ccc(S(=O)(=O)c2[nH]c(-c3ccccc3)nc2SC(C)C(=O)O)cc1 (centres undefined)	22%	-11%[59 µM]	-20%	-16%	.

High-throughput results from PubChem BioAssay.
